Reference: PubChem BioAssay AID1726 (National Center for Advancing Translational Sciences (NCATS), 2009)
Results filed as inconclusive are left out. Calls of active or inactive are those of the source. Calls come from the whole dose curve; as a rule, active = well fitted curve in the direction sought with a large enough effect; inconclusive = small, poorly fitted or top-dose-only effect, or effect the other way, or another doubt; inactive = no such curve, though single readings can be large or run the other way.

Molecular target: Epidermal growth factor receptor (Homo sapiens) (UniProt P00533)
Assay: Assay for Inhibitors of the ERK Signaling Pathway using a Homogeneous Screening Assay: EGFR T790M/L858R Kinase Inhibition
From the text: qHTS Assay for Inhibitors of the ERK Signaling Pathway using a Homogeneous Screening Assay
NIH Chemical Genomics Center [NCGC]
NIH Molecular Libraries Screening Centers Network [MLSCN]
Assay Submitter (PI): Dr. Wei Zheng, NCGC/NIH
The Ras/extracellular-signal-regulated kinase (ERK) mitogen activated protein (MAP) kinase signaling pathway (ERK1/2 cascade) plays is a key role in transmitting signals from the cell surface to the nucleus (Nishida and Gotoh 1993; Chang and Karin, 2001). The cascade is initiated by the small G-protein Ras, which recruits Raf […], where activation occurs. Alternatively, this pathway can be activated by elevating intracellular cAMP.
Activation of the ERK pathway is essential in increased cell division and cell survival. Sustained and constitutive activation of the ERK pathway, however, has been linked to uncontrolled cell proliferation, increased cell survival, and tumor progression. Thus, the ERK has been as an attractive target for cancer chemotherapy in the past few years (Sebolt-Leopold and Herrera, 2004). […]
The HTRF kinase assay (components supplied as kit by Cisbio) was chosen for the EGFR and EGFR mutant enzyme assays that applied the time resolved fluorescence resonance energy transfer (TR-FRET) principle. […]

Sequence of Epidermal growth factor receptor (Homo sapiens) (P00533 whole entry T790M/L858R, looked up): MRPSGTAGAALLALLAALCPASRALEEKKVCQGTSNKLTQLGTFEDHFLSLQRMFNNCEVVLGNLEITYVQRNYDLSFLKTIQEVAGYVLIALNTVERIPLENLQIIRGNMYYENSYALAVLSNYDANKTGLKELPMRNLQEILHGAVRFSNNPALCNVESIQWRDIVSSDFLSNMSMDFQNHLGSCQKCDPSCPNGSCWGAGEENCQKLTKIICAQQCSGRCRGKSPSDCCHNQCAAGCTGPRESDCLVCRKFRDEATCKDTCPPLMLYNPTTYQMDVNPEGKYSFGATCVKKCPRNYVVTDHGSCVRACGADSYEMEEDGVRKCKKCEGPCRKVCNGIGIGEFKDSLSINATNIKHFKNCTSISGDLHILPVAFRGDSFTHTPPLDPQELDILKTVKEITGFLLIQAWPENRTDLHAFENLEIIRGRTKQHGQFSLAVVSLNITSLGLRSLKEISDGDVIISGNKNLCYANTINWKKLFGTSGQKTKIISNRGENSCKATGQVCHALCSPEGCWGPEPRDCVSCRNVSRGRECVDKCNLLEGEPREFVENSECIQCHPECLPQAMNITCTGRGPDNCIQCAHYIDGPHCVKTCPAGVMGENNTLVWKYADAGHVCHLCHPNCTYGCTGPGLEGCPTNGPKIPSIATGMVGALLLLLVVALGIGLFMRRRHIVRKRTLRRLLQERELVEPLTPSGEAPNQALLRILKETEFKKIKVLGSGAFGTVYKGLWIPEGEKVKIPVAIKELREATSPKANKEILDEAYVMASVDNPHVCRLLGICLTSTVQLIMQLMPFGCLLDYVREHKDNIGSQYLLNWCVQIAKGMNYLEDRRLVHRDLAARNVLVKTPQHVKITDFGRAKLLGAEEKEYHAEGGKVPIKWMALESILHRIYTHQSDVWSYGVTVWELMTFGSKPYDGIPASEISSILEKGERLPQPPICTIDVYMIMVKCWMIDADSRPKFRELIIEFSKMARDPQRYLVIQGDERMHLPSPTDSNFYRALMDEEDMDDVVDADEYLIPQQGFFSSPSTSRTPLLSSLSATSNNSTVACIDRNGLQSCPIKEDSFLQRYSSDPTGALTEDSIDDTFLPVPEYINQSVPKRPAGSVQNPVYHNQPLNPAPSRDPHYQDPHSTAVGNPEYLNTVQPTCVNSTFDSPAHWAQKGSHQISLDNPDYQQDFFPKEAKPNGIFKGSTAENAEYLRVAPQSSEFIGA

Structure (SMILES)	outcome
Cc1nc2c(=O)n(C)c(=O)nc-2n(C)n1	inactive
CN1CCN(c2cccc3c2C(=O)c2ccccc2C3=O)CC1	inactive
